# Assay results as given in the supplement of paper PMC8285479.
# Counter-ions that a name gives are not always drawn. ± gives the standard deviation of the averaged measurements. Over roughly 1,900 compounds, “normalised cell viability (NPI; 0 = phenylarsine oxide control, 1 = DMSO control)” has its median near 1; the lowest 2% begin near 0.039. Only a selection was taken, and the lowest values are over-represented in it overall.
# Tested on: NCI-H1944
# Assay: normalised cell viability (NPI; 0 = phenylarsine oxide control, 1 = DMSO control) (fraction of DMSO control); NCI-H1944 is a non-small cell lung cancer line; higher = more viable cells (less compound toxicity)
# Details: 6 days
# [1] = glucocorticoid arm: hydrocortisone 2.75 uM co-treatment, compound 1 µM
# [2] = glucocorticoid arm: hydrocortisone 2.75 uM co-treatment, compound 5 µM
# [3] = glucocorticoid arm: hydrocortisone 2.75 uM pre-treated 2 days and continued, compound 1 µM
# [4] = glucocorticoid arm: hydrocortisone 2.75 uM pre-treated 2 days and continued, compound 5 µM
# [5] = glucocorticoid arm: vehicle, compound 1 µM
# [6] = glucocorticoid arm: vehicle, compound 5 µM
# 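Further: CTB read-out in 384-well plates, triplicate wells, NPI normalised per plate against 1 µM phenylarsine oxide (0) and 0.1% DMSO (1) controls.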
SMILES,normalised cell viability [1],normalised cell viability [2],normalised cell viability [3],normalised cell viability [4],normalised cell viability [5],normalised cell viability [6]
CC(C=CC(=O)NO)=CC(C)C(=O)c1ccc(N(C)C)cc1 (stereo unspecified) [Trichostatin A (TSA)],0.0292 ± 0.0042,-0.000733 ± 0.0048,0.937 ± 0.098,0.00269 ± 0.00055,0.00709 ± 0.0011,8.2e-05 ± 0.00089
Cc1ccc(C(=O)c2cc(/C=C/C(=O)NO)n(C)c2)cc1,1 ± 0.022,1.02 ± 0.02,1 ± 0.021,1.02 ± 0.017,0.9928 ± 0.0048,0.995 ± 0.022
CN1CCC[C@@H]1c1cccnc1.Cc1ccc(C(=O)O[C@H](C(=O)O)[C@@H](OC(=O)c2ccc(C)cc2)C(=O)O)cc1 [(+)-Nicotine (+)-di-p-toluoyl tartrate],1.03 ± 0.015,1.02 ± 0.016,1.03 ± 0.01,1.03 ± 0.021,1.027 ± 0.0058,1.03 ± 0.015
CC1CN(S(=O)(=O)c2cccc3cnccc23)CCN1 (stereo unspecified),0.9777 ± 0.0078,0.966 ± 0.025,0.9933 ± 0.0051,1.01 ± 0.091,0.9757 ± 0.0074,0.9753 ± 0.0076
Oc1cc2c(c(Cl)c1O)CCNCC2c1ccccc1 (racemic) [(±)-6-Chloro-PB hydrobromide],1.007 ± 0.0058,1.04 ± 0.023,1.03 ± 0.015,1.05 ± 0.01,1.02 ± 0.01,1.02
O=C(c1ccc2c(c1)OCCO2)N1CCCCC1,1.005 ± 0.0092,1 ± 0.017,1.01,1 ± 0.017,0.9913 ± 0.0096,0.9947 ± 0.0021
O=C1O/C(=C/Br)CCC1c1cccc2ccccc12 (stereo unspecified) [Bromoenol lactone],1.02,1.02 ± 0.026,1.01 ± 0.01,1.02,0.998 ± 0.013,1.01
CCOC(=O)C1=CN(Cc2ccccc2)C=C(C(=O)OCC)C1c1ccccc1,0.995 ± 0.018,1.01 ± 0.026,1 ± 0.019,1.01 ± 0.021,0.993 ± 0.0059,1.003 ± 0.01
O=C(O)c1cc(O)c2ccc(Cl)cc2n1 [7-Chlorokynurenic acid],1.002 ± 0.0069,0.974 ± 0.0072,1.01 ± 0.015,0.9873 ± 0.0046,1.01 ± 0.01,0.997 ± 0.0036
N=C(N)NCCCCN [Agmatine sulfate],1.017 ± 0.0058,1 ± 0.025,1.003 ± 0.0058,1 ± 0.025,0.986 ± 0.012,0.997 ± 0.011
CC(C)C[C@H](NC(=O)[C@@H](O)[C@H](N)Cc1ccccc1)C(=O)O [Bestatin hydrochloride],0.996 ± 0.0046,1.02 ± 0.011,0.989 ± 0.01,1.02 ± 0.033,0.979 ± 0.012,0.9903 ± 0.0015
CC(C)C[C@H](NC(=O)[C@H](Cc1ccccc1)NC(=O)c1cnccn1)B(O)O [Bortezomib (Velcade)],0.352 ± 0.024,0.0578 ± 0.0037,0.677 ± 0.016,0.351 ± 0.042,0.00826 ± 0.0011,0.000986 ± 0.0007
CC(C)C[C@H](NC(=O)[C@H](O)[C@H](N)Cc1ccccc1)C(=O)O [Epibestatin hydrochloride],1.003 ± 0.0064,0.9953 ± 0.004,0.9977 ± 0.004,0.9947 ± 0.005,0.9957 ± 0.0067,1.007 ± 0.0058
CC(C)C[C@H](NC(=O)[C@H](Cc1ccccc1)NC(=O)c1cnccn1)B(O)O [Bortezomib],0.281 ± 0.011,0.0356 ± 0.0084,0.669 ± 0.035,0.28 ± 0.054,0.00407 ± 0.00064,0.00157 ± 0.00063
C#C[C@]1(O)CC[C@H]2[C@@H]3CCC4=Cc5oncc5C[C@]4(C)[C@H]3CC[C@@]21C [Danazol],0.998 ± 0.001,1 ± 0.021,0.991 ± 0.022,1.01 ± 0.027,1.007 ± 0.0058,1.013 ± 0.0058
C[C@]12CC[C@H](O)CC1=CC[C@@H]1[C@@H]2CC[C@]2(C)C(c3cccnc3)=CC[C@@H]12 [Abiraterone],1.043 ± 0.0058,1.18 ± 0.023,1.05,1.11 ± 0.025,0.848 ± 0.021,1.05 ± 0.011
